Molecules are shown by their SMILES. Screen size: about 1,800 compounds; about 410 (23%) were called active. How the calls were made is not given here. The list is a sample of the results. A call without a number means that no potency is given here. Potency and affinity values are given separately.

The assay can be described thus: Vero cell cytotoxicity, cytotoxicity control for flavivirus capping enzyme inhibitors (AID 588742). To be noted: Vero cells viability, cytotoxicity counter-screen; series mostly up to 40 µM. Background: Counterscreens check selectivity or assay interference.
As to `CCOc1cc(/C=C2\C(=O)ON=C2c2ccccc2)ccc1OC`, the molecule was classed as inactive.
Consider `O=C1C(Cl)=C(N2CCOCC2)C(=O)N1c1ccccc1`, for which the molecule was classed as inactive.
Then `Cc1cc(NS(=O)(=O)c2ccc(Nc3nc(-c4sc(N)nc4C)cs3)cc2)no1`, with “inactive”; and `CCc1sc(C(C2C(=O)CC(C)(C)CC2=O)C2C(=O)CC(C)(C)CC2=O)cc1[N+](=O)[O-]`, with “inactive”.
Take `Cc1ccc(CNC(=O)CSc2n[nH]c(N)n2)cc1`: the molecule was called inactive.
`CCCCC(NC(=O)Cc1c(C)c2cc3c(-c4ccccc4)coc3c(C)c2oc1=O)C(=O)O` (stereo unspecified): the result was inactive.
The entry for `Oc1ccc(N=Nc2ccccc2-c2nn[nH]n2)c(O)c1` is “inactive”.
The entry for `CC(C)OP(=O)(OC(C)C)C1(NS(=O)(=O)c2ccc(Cl)cc2)C=C(Cl)C(=O)C(Cl)=C1` is “inactive”.
With `CC1=NN(c2ccc(Br)cc2)C(=O)/C1=C/c1ccc(-c2ccccc2C(=O)O)o1`, the call was inactive.
Then `Cc1ccccc1-c1ncc(CN2CCN(C3CCCCC3)C(CCO)C2)cn1` (stereo unspecified), with “inactive”; and `CC1(C)Cc2c(C#N)c(N)sc(=S)c2CS1`, with “inactive”; and `COc1ccc(N2C(=O)C3CCCN3C2c2cccc(Br)c2)cc1` (stereo unspecified), with “inactive”.
Consider `O=C(CCc1ccc(S(=O)(=O)N2CCOCC2)cc1)N/N=C/c1ccc(O)c(O)c1O`, for which the call was inactive.
For `O=[N+]([O-])c1ccc(N/N=C/c2ccc(O)c(O)c2O)c(S(=O)(=O)N2CCOCC2)c1`, the outcome was inactive.
Take `Oc1ccc2ccccc2c1C=NC12CN3CCN(CN(C3)C1)C2`: the call was inactive.
Then `CCN(CC)c1ccc(SS(=O)(=O)O)cc1`, with “inactive”.
Then `O=C(O)c1ccc(N(c2ccccc2)c2ccccc2)cc1`, with “inactive”.
The entry for `COc1ccccc1CNC(=O)CN1C(=O)N(C)C2(CCCCC2)C1=O` is “inactive”.
`O=c1[nH]n2c(=O)c3c([nH]c2c1N=Nc1cccc(Cl)c1)CCCC3`: the result was inactive.
The entry for `CC(C)CSC1=NSC2=NC(=O)/C(=C\c3ccccc3)C(=N)N12` is “inactive”; for `Nc1ccc(N2CCOCC2)c2nonc12` it is “inactive”; for `O=C(O)c1ccc(COc2ccccc2C=C2C(=O)c3ccccc3C2=O)cc1` it is “inactive”.
The entry for `Cc1ccccc1SCC(=O)OCC(=O)Nc1ccc(N(C)C)cc1` is “inactive”; for `CN(C)c1ccc(NC(=O)CCCc2ccccc2)cc1` it is “inactive”.
The entry for `O=C(O)c1cccc(NC2=C(Cl)C(=O)c3ccccc3C2=O)c1` is “inactive”; for `CC(=O)N(C(C)=O)N1C(=O)C2C3c4ccccc4C(c4ccccc43)C2C1=O` (stereo unspecified) it is “inactive”; for `O=C(CN1C(=O)/C(=C2\SC(=S)N(CCS(=O)(=O)O)C2=O)c2ccccc21)Nc1cccc(Br)c1` it is “inactive”.
With `O=C1/C(=C/c2cccc(F)c2)SC(=S)N1NS(=O)(=O)c1ccccc1`, the molecule was classed as inactive.
Regarding `CCNc1sc(C(=O)c2cccs2)c(N)c1C#N`, the outcome was inactive.
The entry for `CC(C)CN1C(=O)/C(=C/c2ccco2)NC1=S` is “inactive”.
Then `Cc1cccc(OC(C)C(=O)OCC(=O)Nc2sccc2C(N)=O)c1` (stereo unspecified), with “inactive”; and `CC(=O)C1CCC2C3CCC4=CC(=O)CCC4(C)C3(Br)C(=O)CC12C` (stereo unspecified), with “inactive”.
The entry for `COC(=O)CCC(=O)OC1(C)C(=O)C2=CN(Cc3ccccc3)C(c3ccc(OC)cc3)=CC2=C(Br)C1=O` (stereo unspecified) is “inactive”.
Consider `O=c1c([N+](=O)[O-])c(O)c2ccccc2n1Cc1ccccc1`, for which the outcome was inactive.
The entry for `Nc1nc(N=Nc2ccc(O)cc2)cc(=O)[nH]1` is “inactive”.
The entry for `Cc1cc(C(=O)O)ccc1-c1ccc(/C=C2\NC(=O)N(Cc3ccc(F)cc3)C2=O)o1` is “inactive”.
Then `CCS(=O)(=O)c1nc(S(=O)(=O)c2ccc(Cl)cc2)c(N2CCC(O)CC2)s1`, with “inactive”; and `O=C1C2C3CCCC3=C3CCCC3C2C(=O)N1c1cccc(Cl)c1` (stereo unspecified), with “inactive”; and `O=C(O)c1cccc(Nc2nc3ccccc3nc2NS(=O)(=O)c2cccs2)c1`, with “inactive”.
With `Cc1ccc(N2NC(=O)/C(=C/c3ccc(-c4ccc(Cl)c(C(=O)O)c4)o3)C2=O)cc1C`, the molecule was classed as inactive.
Then `O=C1C(Cl)=C(Oc2ccccc2)C(=O)c2ccccc21`, with “inactive”.
Turning to `COc1cccc(/C=C2\C(=O)C(=O)c3ccccc32)c1`, the result was inactive.
Then `CC(=O)OCC1=C(C(=O)O)N2C(=O)C(NC(=O)c3ccc(COc4cccc(Cl)c4Cl)o3)C2SC1` (stereo unspecified), with “inactive”; and `O=C(NCCCN1CCOCC1)c1ccc(NS(=O)(=O)c2ccccc2)cc1`, with “inactive”; and `O=C(c1c(F)cccc1F)N1CCCC1`, with “inactive”.
Take `Oc1ccc(/C=N/Nc2ccc(Cl)nn2)c(O)c1O`: the molecule was called inactive.
Then `C#CCOc1ccc(/C=C2/C(=O)N(c3ccc(S(N)(=O)=O)cc3)N=C2C)cc1OC`, with “inactive”; and `O=C(CCN1C(=O)/C(=C\c2ccccc2F)SC1=S)Nc1ccc(C(=O)O)c(O)c1`, with “inactive”; and `COC(=O)c1sc(N2C(=O)C(O)=C(C(=O)c3ccc(C)o3)C2c2ccc([N+](=O)[O-])cc2)nc1C` (stereo unspecified), with “inactive”.
The entry for `CC[n+]1c(/C=C2\C=C(C)CC(C)(C)C2)sc2ccccc21` is “inactive”.
The entry for `CC1=NN(c2ccccc2)C(=O)/C1=C\c1ccc(Oc2ccc([N+](=O)[O-])cc2[N+](=O)[O-])cc1` is “inactive”.
In the case of `O=C(O)c1cccc(N2C(=O)c3cc([N+](=O)[O-])cc4cc([N+](=O)[O-])cc(c34)C2=O)c1`, the molecule was called inactive.
Then `O=C(c1cccc(S(=O)(=O)N2CCOCC2)c1)N(Cc1ccc(F)cc1)Cc1ccco1`, with “inactive”; and `Cc1ccc(C2/C(=C(/O)c3ccc(Br)cc3)C(=O)C(=O)N2Cc2ccco2)o1` (stereo unspecified), with “inactive”; and `CCc1ccc([C@@H]2CC=C(C(=O)O)[C@H](c3ccc(C)cc3)N2S(=O)(=O)c2ccc(C)cc2)cc1`, with “inactive”.
The entry for `O=C(O)/C=C/C(=O)c1c(-c2ccccc2)[nH]c2ccccc12` is “inactive”; for `CCc1ccc(NC(=O)C2=CC=CN3CCS(=O)(=O)N=C23)cc1` it is “inactive”; for `Cc1noc(NS(=O)(=O)c2ccc(NC(=O)c3ccccc3NS(=O)(=O)c3ccc(F)c(F)c3)cc2)c1C` it is “inactive”.
The entry for `O=C1C(Cl)=C(N2CCOCC2)C(=O)N1c1ccc(Br)cc1` is “inactive”.
Turning to `Cc1ccc(C)c(OCC(=O)NCC2COc3ccccc3O2)c1` (stereo unspecified), the result was inactive.
The entry for `COc1nc(OC)nc(N2CCC(C(=O)NC3CC3)CC2)n1` is “inactive”.
Then `O=C(O)CN1C(=O)/C(=C\c2cc(Br)ccc2OCc2ccc(Cl)cc2)SC1=S`, with “inactive”; and `O=C(O)CCN1C(=O)/C(=C\c2cccc(Oc3ccccc3)c2)SC1=S`, with “inactive”; and `COc1cc(/C=C2/S/C(=N/S(=O)(=O)c3ccccc3)NC2=O)c([N+](=O)[O-])cc1OC`, with “inactive”.
Then `O=C1OC(c2ccccc2)(c2cc(Br)c(O)c(Br)c2)c2ccccc21` (stereo unspecified), with “inactive”.
For `O=C(O)C(Cc1ccccc1)N1C(=O)c2c(Cl)c(Cl)c(Cl)c(Cl)c2C1=O` (stereo unspecified), the molecule was classed as inactive.

(Values after PubChem BioAssay AID588742 (Southern Research Specialized Biocontainment Screening …, 2011).)
